Measurements taken from PubChem BioAssay.
Calls of active or inactive are those of the source.

Key:
[1] = biological target: Albumin (Bos taurus) (UniProt P02769); assay: compounds binding labelled BSA control protein – biochemical, small-molecule microarray, Alexa647 label, 635/667 nm fluorescence, artefact control for SMM control protein annotation, profiling panel (AID 1118); details: BSA-A647 binding, fluorescence 635 nm, higher = more signal;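 also: score merges 667 nm emission intensity and signal-to-noise per printed compound spot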
Albumin (Bos taurus), sequence (P02769 whole entry, looked up): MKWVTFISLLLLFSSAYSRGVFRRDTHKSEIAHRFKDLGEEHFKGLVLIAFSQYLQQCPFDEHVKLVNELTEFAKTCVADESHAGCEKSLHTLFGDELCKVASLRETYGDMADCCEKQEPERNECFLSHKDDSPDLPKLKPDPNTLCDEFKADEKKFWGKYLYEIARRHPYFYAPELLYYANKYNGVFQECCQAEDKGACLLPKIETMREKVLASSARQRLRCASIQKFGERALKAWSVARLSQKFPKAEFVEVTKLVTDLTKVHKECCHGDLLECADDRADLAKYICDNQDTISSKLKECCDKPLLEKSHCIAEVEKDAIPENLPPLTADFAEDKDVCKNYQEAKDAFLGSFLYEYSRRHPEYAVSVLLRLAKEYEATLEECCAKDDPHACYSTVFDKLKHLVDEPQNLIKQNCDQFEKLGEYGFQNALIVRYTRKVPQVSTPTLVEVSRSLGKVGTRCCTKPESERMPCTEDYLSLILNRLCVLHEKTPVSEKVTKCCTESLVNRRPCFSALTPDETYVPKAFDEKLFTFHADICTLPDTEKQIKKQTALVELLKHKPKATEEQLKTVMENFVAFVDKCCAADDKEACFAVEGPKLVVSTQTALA

[2] = probe aXIP binding to arrayed compounds – biochemical, NeuroSMM set, 635/667 nm fluorescence, primary screen (AID 1119); details: small-molecule microarray, higher = more signal, called active from +8 up or from −8 down;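 also: probe is the protein aXip251-270 applied at 1 µg/mL to compound-printed slides; binding of probe to printed compounds measured as 667 nm fluorescence plus signal to noise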
[3] = probe aNOTCH3 binding on compound microarray – biochemical, small-molecule microarray, 635/667 nm fluorescence, primary screen (AID 1120); details: higher = more signal;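 also: probe is a biotin-tagged antibody raised against NOTCH3 rather than NOTCH3 protein; score merges spot fluorescence near 667 nm with spot signal to noise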
[4] = probe aNOTCH2 binding on compound microarray – biochemical, small-molecule microarray, 635/667 nm fluorescence, primary screen (AID 1121); details: higher = more signal;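 also: score merges feature fluorescence read at 667 nm with its signal to noise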
[5] = biological target: Carbonic anhydrase 2 (Homo sapiens) (UniProt P00918); assay: compounds binding carbonic anhydrase 2 – biochemical, small-molecule microarray, Alexa647-labelled CAII, profiling panel (AID 1122); details: CAII-A647 binding fluorescence, higher = more signal
[6] = COS7 lysate on small-molecule microarray, probe aHis, 635 nm (AID 1123); details: COS7 cell lysate, fluorescence, higher = more signal;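 also: z-score combines 667nm fluorescence intensity with signal-to-noise per printed compound spot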
[7] = probe aLAP1 signal on lysate-treated microarray – cell lysate, small-molecule microarray, COS7 lysate, primary screen (AID 1124); details: probe aLAP1, fluorescence, higher = more signal;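 also: lysate comes from COS7 cells expressing LAP1 and is applied at 0.3 µg/mL; score merges spot fluorescence near 667 nm with signal-to-noise over triplicate slides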
[8] = system: Sam68 (KHDRBS1); assay: compounds binding KHDRBS1 protein – biochemical, small-molecule microarray, 635 nm fluorescence, primary screen (AID 1125); details: higher = more signal;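 also: score merges 667 nm channel intensity with signal to noise over triplicate slides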
[9] = system: Chordin-like protein 2 (CHRDL2); assay: compounds binding chordin-like 2 – biochemical, small-molecule microarray, 635 nm fluorescence, primary screen (AID 1126); details: fluorescence 635 nm, higher = more signal;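 also: printed compound slides probed with Chrdl2 protein at 4 µg/mL for 1 h at 4 C; score merges 667 nm emission intensity with signal to noise over three replicate slides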
[10] = biological target: Concanavalin-A (Canavalia ensiformis) (UniProt P02866); assay: compounds binding concanavalin A lectin – biochemical, small-molecule microarray, Alexa647 label, 635 nm, artefact control for SMM control protein annotation, primary screen (AID 1127); details: ConA-A647 binding fluorescence, higher = more signal;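 also: z combines 667 nm emission intensity with signal-to-noise across three replicate slides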
Concanavalin-A (Canavalia ensiformis), sequence (P02866 whole entry, looked up): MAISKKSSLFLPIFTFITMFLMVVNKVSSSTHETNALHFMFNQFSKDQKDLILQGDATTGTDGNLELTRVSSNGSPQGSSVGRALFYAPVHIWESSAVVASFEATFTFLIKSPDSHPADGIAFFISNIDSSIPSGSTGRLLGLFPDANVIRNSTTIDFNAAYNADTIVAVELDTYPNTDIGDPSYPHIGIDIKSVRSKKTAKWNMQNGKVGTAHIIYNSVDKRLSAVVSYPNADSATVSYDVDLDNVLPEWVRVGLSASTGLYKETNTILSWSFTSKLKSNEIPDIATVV

[11] = compounds binding Alexa647 anti-His antibody – biochemical, small-molecule microarray, 635 nm fluorescence, artefact control for SMM control protein annotation, primary screen (AID 1128); details: higher = more signal;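 also: score merges feature fluorescence with signal-to-noise for each printed compound spot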
[12] = system: Human papillomavirus type 1a E7 protein (residues 1-88); assay: HPV1a E7 small-molecule binders, primary screen, biochemical, small-molecule microarray, residues 1-88, 635 nm (AID 1129); details: small-molecule microarray binding, fluorescence 635 nm; higher = more signal
[13] = biological target: Focal adhesion kinase 1 (Homo sapiens) (UniProt Q05397); assay: PTK2 protein binding on printed compound slides – biochemical, small-molecule microarray, 635/667 nm fluorescence, BSA, DTT, primary screen (AID 1130); details: 635 nm fluorescence, higher = more signal;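 also: composite of spot emission at 667 nm and signal to noise over triplicate slides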
Focal adhesion kinase 1 (Homo sapiens), sequence (Q05397 whole entry, looked up): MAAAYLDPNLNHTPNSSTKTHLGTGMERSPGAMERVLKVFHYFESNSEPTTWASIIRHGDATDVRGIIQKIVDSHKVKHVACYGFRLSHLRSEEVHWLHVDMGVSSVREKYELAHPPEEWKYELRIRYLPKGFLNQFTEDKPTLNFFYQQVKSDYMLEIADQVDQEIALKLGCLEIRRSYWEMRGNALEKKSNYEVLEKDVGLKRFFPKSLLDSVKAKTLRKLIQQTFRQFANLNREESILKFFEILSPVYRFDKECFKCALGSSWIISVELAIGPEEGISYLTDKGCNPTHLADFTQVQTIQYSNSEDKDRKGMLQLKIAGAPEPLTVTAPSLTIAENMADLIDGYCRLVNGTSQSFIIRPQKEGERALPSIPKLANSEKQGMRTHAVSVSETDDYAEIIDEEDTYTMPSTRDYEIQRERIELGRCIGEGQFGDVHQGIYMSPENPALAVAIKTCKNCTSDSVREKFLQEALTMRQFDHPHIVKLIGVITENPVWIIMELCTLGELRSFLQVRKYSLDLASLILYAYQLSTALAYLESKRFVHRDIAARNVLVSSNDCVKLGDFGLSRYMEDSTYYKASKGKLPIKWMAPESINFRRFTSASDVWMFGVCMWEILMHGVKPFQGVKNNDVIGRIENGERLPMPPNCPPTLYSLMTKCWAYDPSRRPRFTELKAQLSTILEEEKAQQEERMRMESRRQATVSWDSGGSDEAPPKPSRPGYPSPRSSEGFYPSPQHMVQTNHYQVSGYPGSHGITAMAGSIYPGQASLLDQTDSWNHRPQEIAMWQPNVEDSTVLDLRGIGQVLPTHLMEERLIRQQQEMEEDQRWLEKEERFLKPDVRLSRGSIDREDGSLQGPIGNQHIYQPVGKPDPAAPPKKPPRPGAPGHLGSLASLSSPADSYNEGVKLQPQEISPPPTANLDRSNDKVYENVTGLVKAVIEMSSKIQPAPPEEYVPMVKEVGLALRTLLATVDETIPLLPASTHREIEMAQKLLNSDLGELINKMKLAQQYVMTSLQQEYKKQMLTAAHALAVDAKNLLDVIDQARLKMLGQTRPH

[14] = system: Fibrinogen (Alexa647-labelled); assay: Alexa647-fibrinogen binding to printed small molecules – biochemical, small-molecule microarray, 635/667 nm fluorescence, artefact control for SMM control-protein annotation, profiling panel (AID 1131); details: fibrinogen-A647 binding fluorescence, higher = more signal;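 also: z-score merges 667 nm fluorescence with per-spot signal-to-noise over triplicate slides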
[15] = biological target: Follistatin (Homo sapiens) (UniProt P19883); assay: FST protein binding to printed compounds – biochemical, small-molecule microarray, 635/667 nm fluorescence, primary screen (AID 1132); details: 635 nm fluorescence, higher = more signal
Follistatin (Homo sapiens), sequence (P19883 whole entry, looked up): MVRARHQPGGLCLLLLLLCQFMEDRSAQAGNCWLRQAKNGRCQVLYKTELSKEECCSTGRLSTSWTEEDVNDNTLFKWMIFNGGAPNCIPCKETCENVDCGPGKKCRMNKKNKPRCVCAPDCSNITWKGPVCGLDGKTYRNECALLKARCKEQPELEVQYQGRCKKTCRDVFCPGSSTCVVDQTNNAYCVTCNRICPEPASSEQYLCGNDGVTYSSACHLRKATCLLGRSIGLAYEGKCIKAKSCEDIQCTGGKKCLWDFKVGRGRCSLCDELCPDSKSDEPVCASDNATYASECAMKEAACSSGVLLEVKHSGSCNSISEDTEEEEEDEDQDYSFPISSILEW

[16] = biological target: Fibroblast growth factor 2 (Homo sapiens) (UniProt P09038); assay: basic fibroblast growth factor binding to printed compounds – biochemical, small-molecule microarray, 635/667 nm fluorescence, primary screen (AID 1133); details: FGF2, fluorescence 635/667, higher = more signal
Fibroblast growth factor 2 (Homo sapiens), sequence (P09038 whole entry, looked up): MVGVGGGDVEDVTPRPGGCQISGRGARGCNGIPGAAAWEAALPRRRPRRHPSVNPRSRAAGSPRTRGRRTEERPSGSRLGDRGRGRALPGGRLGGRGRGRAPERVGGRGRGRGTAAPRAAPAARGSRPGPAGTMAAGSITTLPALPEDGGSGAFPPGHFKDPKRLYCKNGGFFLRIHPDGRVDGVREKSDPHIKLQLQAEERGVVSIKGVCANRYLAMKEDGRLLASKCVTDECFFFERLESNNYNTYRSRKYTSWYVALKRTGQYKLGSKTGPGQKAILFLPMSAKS

[17] = JC-1 mitochondrial potential readout, lung cancer cells – cell-based, A549, JC-1 fluorescence, basal, 24 h, 100 nL, profiling panel (AID 1138); details: higher = more signal;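 also: A549 lung adenocarcinoma cells under basal conditions with no added stimulus; test concentration not given here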
[18] = system: Lefty1; assay: Lefty1 protein binding to printed compounds – biochemical, small-molecule microarray, 635/667 nm fluorescence, primary screen (AID 1139); details: fluorescence 635/667, higher = more signal
[19] = system: wheat germ agglutinin (Triticum aestivum), Alexa647-labelled; assay: Alexa647-WGA lectin binding to printed small molecules – biochemical, small-molecule microarray, 635/667 nm fluorescence, artefact control for SMM control-protein annotation, profiling panel (AID 1140); details: WGA-A647 binding, 635 nm fluorescence, higher = more signal;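 also: score merges 667 nm feature emission with signal to noise over triplicate slides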
[20] = biological target: Luciferin 4-monooxygenase (Photinus pyralis) (UniProt P08659); assay: inhibition of purified Photinus pyralis luciferase – biochemical, luminescence, purified enzyme, 2006 set, primary screen (AID 1141); details: purified firefly luciferase, SteadyGlo luminescence, 30 min; higher = more signal, called active from +8 up or from −8 down;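 also: cell-free assay with purified firefly luciferase at 100 ng per well in PBS; test concentration not given here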
Luciferin 4-monooxygenase (Photinus pyralis), sequence (P08659 whole entry, looked up): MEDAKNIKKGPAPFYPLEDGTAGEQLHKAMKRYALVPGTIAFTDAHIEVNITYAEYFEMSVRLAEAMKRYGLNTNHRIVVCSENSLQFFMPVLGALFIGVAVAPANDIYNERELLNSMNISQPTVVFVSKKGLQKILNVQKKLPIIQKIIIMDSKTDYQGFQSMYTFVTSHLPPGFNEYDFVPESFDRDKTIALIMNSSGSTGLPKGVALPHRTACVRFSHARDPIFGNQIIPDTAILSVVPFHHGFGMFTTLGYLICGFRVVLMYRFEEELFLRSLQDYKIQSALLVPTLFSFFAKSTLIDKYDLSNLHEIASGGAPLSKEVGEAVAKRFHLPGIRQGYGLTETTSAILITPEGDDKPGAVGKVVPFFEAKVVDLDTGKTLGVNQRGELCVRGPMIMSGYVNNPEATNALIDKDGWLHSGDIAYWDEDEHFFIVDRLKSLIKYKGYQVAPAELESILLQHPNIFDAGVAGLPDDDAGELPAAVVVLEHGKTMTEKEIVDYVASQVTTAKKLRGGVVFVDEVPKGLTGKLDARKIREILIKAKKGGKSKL

| Structure (SMILES) | composite z-score [1] | composite Z-score [2] | composite z-score [3] | composite z-score [4] | composite z-score [5] | composite z-score [6] | composite z-score [7] | composite z-score [8] | composite z-score [9] | composite z-score [10] | composite z-score [11] | composite z-score [12] | composite z-score [13] | composite z-score [14] | composite z-score [15] | composite z-score [16] | z-score [17] | composite z-score [18] | composite z-score [19] | z-score [20] |
| --- | --- | --- | --- | --- | --- | --- | --- | --- | --- | --- | --- | --- | --- | --- | --- | --- | --- | --- | --- | --- |
| C=C(CCCC)/C(=C/C[C@H](OC(C)=O)c1ccc(OCCO)cc1)c1cnc2ccccc2c1 | 0.466 | 0.0474 (inactive) | 0.116 | -0.108 | 0.471 | 1.2 | 0.117 | 1.31 | 1.05 | 0.817 | 0.91 | 0.78 | -0.115 | 0.387 | 0.735 | 0.623 | 0.649 | 1.15 | 0.869 | -0.126 (inactive) |
| O=C1C2C=CC(C(O)c3ccc(-c4ccccc4)s3)N(Nc3ccccc3)C2C(=O)N1c1ccccc1 (stereo not given) | 0.931 | -0.375 (inactive) | 0.24 | 0.0554 | 0.591 | 2.82 | 0.103 | 1.31 | 0.0135 | 0.963 | 2.17 | 1.25 | 0.473 | 0.974 | 0.899 | -0.413 | 0.267 | -0.28 | 0.807 | 0.192 (inactive) |
| COC(=O)c1c(CC[C@@H](CO)NC(=O)N[C@@H](Cc2ccccc2)Cn2cc(-c3ccccn3)nn2)oc(C(=O)N2CCOCC2)c1C(=O)OC | 0.15 | 0.255 (inactive) | 0.0562 | -0.0928 | 0.696 | 0.0795 | -0.425 | -0.23 | -0.488 | -0.376 | -0.241 | -0.341 | 0.384 | -0.405 | 0.57 | -0.129 | -0.187 | 0.795 | 0 | 1.1 (inactive) |
| O=C1NC(=O)C2C1C=CC(C(O)C1CC=CCC1)N2Nc1ccccn1 (stereo not given) | -0.459 | 0.945 (inactive) | 0.137 | -0.0272 | 0.79 | 0.793 | 0.643 | 0.231 | 1.05 | 0.497 | 1.33 | -0.264 | -0.599 | -0.0881 | 0.585 | 0.582 | 0.692 | 0.616 | 0.763 | -1.13 (inactive) |
| CN(C)CCCCCCNC(=O)[C@@H]1C[C@@H]2C(=O)N3CCC[C@H]3C(=O)N2[C@@H]1c1ccc(O)cc1 | -0.645 | 2.74 (inactive) | 0.488 | 0.119 | 0.738 | 2.77 | 1.47 | 1.31 | 1.43 | 1.16 | 3.06 | 1.11 | -0.135 | 0.539 | 1.47 | 1.74 | 0.334 | 1.72 | 0.758 | -0.934 (inactive) |
